Screening data: PubChem BioAssay, National Center for Advancing Translational Sciences (NCATS)
Hits are enriched below; roughly 12% of the tested compounds scored in any of these assays.
JMJD2A Tudor inh: blocks the human JMJD2A Tudor domain; AID 504339; O75164; Potency, µM (top dose mostly 114 µM), actives largely listed as inhibitors; AlphaScreen JMJD2A-Tudor / H3K4me3 peptide binding; 4.4% of 390,000 active; further: nearly all actives have a fitted effect of over 50% in size
BAZ2B block: blocks human BAZ2B; Q9UIF8; AlphaScreen BAZ2B-H3K14Ac peptide displacement; Potency, µM (highest dose often 114 µM), usual class: inhibitors; 4.4% of 360,000 active; further: nearly all actives have a fitted effect of over 60% in size
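AlphaScreen displacement: compounds (up to 110uM) incubated 30 min at room temperature with a preformed 50 nM BAZ2B/50 nM biotinylated H3K14Ac peptide complex in PBS pH 7.4 with Tween-20. Donor and acceptor beads at 10 ug/mL final added, 20 min light-protected before reading.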
Sfp inh: Sfp phosphopantetheinyl transferase inhibition | Biochemical Sfp PPTase activity, qHTS | AID 1490 | 3.5% of 310,000 active | Potency, µM, actives largely listed as inhibitors;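 further: the enzyme is Sfp with the accession as filed and its product quenches rhodamine fluorescence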
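Buffer: 50 mM Hepes-Na pH 7.6, 10 mM MgCl2, 0.01% Nonidet P-40, 0.01% BSA. Enzyme 15 nM, pre-exposed to compound 15 min; substrates then added and fluorescence change tracked over 30 min.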
G9a inh: blocks human histone lysine methyltransferase G9a; Q96KQ7; G9a H3K9 monomethylation, AlphaScreen, 2 h; Potency, µM (highest dose often 102 µM), most hits filed as inhibitors; 8.8% of 350,000 active; further: nearly all actives have a fitted effect of over 75% in size
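G9a (20 nM) preincubated 15 min RT with compounds, then 500 nM biotinylated H3K9 peptide and 20 uM SAM added; 2 h RT reaction. Monomethyl-H3K9 product detected by AlphaScreen with anti-H3K9me1 antibody, streptavidin donor and anti-rabbit IgG acceptor beads.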
L3MBTL1 inh: blocks human L3MBTL1; AlphaScreen L3MBTL1–H3K9me1 peptide binding; Q9Y468; 0.66% of 230,000 active; AID 485360; Potency, µM (series often up to 57.1 µM), actives largely listed as inhibitors; further: nearly all actives have a fitted effect of over 60% in size
Target sequence (Q9Y468 whole entry, looked up): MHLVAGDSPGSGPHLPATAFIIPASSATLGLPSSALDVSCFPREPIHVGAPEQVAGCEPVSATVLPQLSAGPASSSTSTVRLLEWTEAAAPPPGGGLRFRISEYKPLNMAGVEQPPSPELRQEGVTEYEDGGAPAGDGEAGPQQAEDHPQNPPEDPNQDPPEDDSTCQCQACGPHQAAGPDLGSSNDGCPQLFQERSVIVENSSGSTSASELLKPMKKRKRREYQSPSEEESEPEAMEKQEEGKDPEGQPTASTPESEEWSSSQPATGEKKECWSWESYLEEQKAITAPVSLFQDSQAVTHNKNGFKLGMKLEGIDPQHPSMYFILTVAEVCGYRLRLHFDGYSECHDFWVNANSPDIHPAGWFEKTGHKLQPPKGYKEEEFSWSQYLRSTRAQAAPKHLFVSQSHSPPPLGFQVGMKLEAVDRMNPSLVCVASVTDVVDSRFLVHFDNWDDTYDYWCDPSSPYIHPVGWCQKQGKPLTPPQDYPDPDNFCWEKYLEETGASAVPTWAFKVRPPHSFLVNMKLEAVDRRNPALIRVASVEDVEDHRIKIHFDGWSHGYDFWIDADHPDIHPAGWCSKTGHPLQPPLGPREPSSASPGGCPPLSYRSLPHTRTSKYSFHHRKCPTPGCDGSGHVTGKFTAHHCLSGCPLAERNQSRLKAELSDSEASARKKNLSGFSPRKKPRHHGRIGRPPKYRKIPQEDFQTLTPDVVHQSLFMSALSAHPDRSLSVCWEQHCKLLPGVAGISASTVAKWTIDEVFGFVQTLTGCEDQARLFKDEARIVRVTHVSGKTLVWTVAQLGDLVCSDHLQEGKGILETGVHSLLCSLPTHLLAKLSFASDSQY
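Displacement of a biotinylated histone H3(1-15) peptide monomethylated at Lys9 (75 nM) from L3MBTL1 (50 nM) was measured by AlphaScreen after a 30 min room-temperature compound incubation; cefsulodin titration served as intraplate control.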
HP1b binding inh: inhibitors of HP1-beta chromodomain binding to methylated histone tails | P83916 | AlphaScreen HP1-beta / biotin-H3K9me3 peptide binding | 0.56% of 390,000 active | Potency, µM (highest dose often 114 µM), usual class: inhibitors | AID 540317; further: nearly all actives have a fitted effect of over 70% in size
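AlphaScreen: HP1-beta (50 nM) preformed 30 min with biotin-H3(1-18)K9me3 peptide (50 nM) in PBS pH 7.4, 0.01% Tween-20. Compound added for 30 min at RT, then streptavidin donor/nickel chelate acceptor beads (10 ug/mL) for 30 min.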
Hits are given with their value; - = inactive; ? = inconclusive; . = not tested or not shown; [ ] = remark or other dose. The call rests on the fitted dose curve; in most records, active means well fitted curve in the direction sought with a large enough effect; inconclusive means small, poorly fitted or top-dose-only effect, or another doubt; inactive means no such curve, though single readings can be large; an effect the other way counts as inactive or inconclusive.

SMILES	JMJD2A Tudor inh	BAZ2B block	Sfp inh	G9a inh	L3MBTL1 inh	HP1b binding inh
COc1ccc(Oc2ncc3ncc(=O)n(Cc4cccc(OC)c4)c3n2)cc1	.	.	-	-[12.7 µM]	.	.
O=C1CCCC2=C1C1(CCSCC1)N=C(Nc1nc3ccccc3o1)N2	-	.	.	.	.	.
Cc1cc(NCCCn2ccnc2)n2nc(-c3ccc(F)cc3)cc2n1	-	?	-	-[12.7 µM]	-	-
COC(=O)C1=C(C)NC(=O)/C1=C\N(C)C	-	-	-	39.8µM	.	-
CC(=O)NS(=O)(=O)c1ccc(NC(=O)CSc2ccc(C)cc2)cc1	-	-	79µM	?	-	-
COc1ccc(Cl)cc1NS(=O)(=O)c1c(C)nc2scc(C)n2c1=O	-	-	.	-	.	-
Cc1ccc(CNC(=O)c2c(-c3cccc(Br)c3)noc2C)o1	-	-	.	-	.	-
Cc1cc2oc3c(c(=O)c2cc1C)C(c1ccc(C(C)C)cc1)N(CCCN1CCOCC1)C3=O (stereo not given)	?	-	-	50µM	-	-
CCc1cnc2c(c1SC(C(C)=O)C(=O)N(C)C)c(=O)n(C)c(=O)n2C (stereo not given)	28.2µM	-	.	4.47µM	.	?
O=C(NCCCc1nc2ccccc2n1Cc1ccccc1F)c1ccco1	-	-	.	-	.	-
C/C(=N\NC(=S)Nc1cccc(C)c1)c1cc2ccccc2o1	25µM	?	-	35µM	-[11.4 µM]	?
CN(C)c1oc(-c2ccccc2Cl)nc1S(=O)(=O)c1ccccc1	?	?	-	79µM	.	-
CN(C)c1ccc(/C=C2/C(=O)N(c3ccc([N+](=O)[O-])cc3)N=C2N2CCOCC2)cc1	.	7.1µM	-	-[0.501 µM]	?	.
O=c1oc2cc(O)ccc2cc1-c1ccc2c(c1)OCCO2	.	.	-	.	.	.
Cc1nc(NC(=O)c2ccccc2)sc1-c1csc(Nc2ccc(F)cc2)n1	.	?	-	32µM	-	.
COC(=O)CSc1nc2sc3c(c2c(=O)n1-c1ccc(OC)cc1)CCN(C)C3	-	-	-	-	.	-
COC(=O)c1ccccc1NC(=O)CN1CCN(c2ccccn2)CC1	-	-	-	-	-	-
CCC(=O)Nc1nnc(SCc2ccc(F)cc2)s1	-	-	-	8.91µM	-	-
O=[N+]([O-])c1ccc(NN=Cc2cccc3ccccc23)cc1	-	.	.	.	.	-
NC(=O)Cn1c(=O)n(CCCCCC(=O)NCc2ccccc2Cl)c(=O)c2sccc21	-	-	.	-	.	-
COc1ccc(NS(=O)(=O)c2cc(NC(=O)c3cnc(C)cn3)ccc2N2CCCC2)cc1	-	-	-	-	-	-
CC1CCCCN1S(=O)(=O)c1ccc2[nH]c(=O)cc(C(=O)NCCCN3CCCCCC3)c2c1 (stereo not given)	-	-	-	79.4µM	.	-
O=C1CSC(=S)N1Cc1cccnc1	?	39.8µM	-	?	.	?
COc1ccc(S(=O)(=O)Nc2ccc3c(c2)CCC3)cc1	10µM	-	-	-	.	-
Cc1c(-n2cc(C(=O)O)c(=O)c3cc(F)c(N4CCCC4)c(F)c32)c(=O)n(-c2ccccc2)n1C	-	-	-	56µM	-	-
SMILES	JMJD2A Tudor inh	BAZ2B block	Sfp inh	G9a inh	L3MBTL1 inh	HP1b binding inh
O=C(CSc1ncccn1)NCCC1=CCCCC1	-	-	.	-	-	-
C=CCn1c(C)cc(C(=O)COc2ccc(N(C)S(=O)(=O)c3ccc(NC(C)=O)cc3)cc2)c1C	-	.	.	.	-	-
Cc1ccc(CNC(=O)C2CCN(S(=O)(=O)c3cccs3)CC2)cc1	89µM	-	-	-	.	-
CC1CC(C)(C)NC(=S)S1 (stereo not given)	-	-	50µM	8.9µM	-	-
FC(F)(F)c1cc(NC(=S)Nc2ccc3ccccc3c2)cc(C(F)(F)F)c1	.	.	-	.	.	.
O=C(Nc1ccc(F)cc1F)C(Cc1ccccc1)N1Cc2ccccc2C1=O (stereo not given)	-	-	.	-	.	-
N#Cc1nc(COc2ccccc2Cl)oc1NCc1ccc(F)cc1	?	?	-	44.7µM	-	-
Cc1ccc(C)c(NC(=O)CN2C(=O)CCc3cc(S(=O)(=O)N4CCCCC4)ccc32)c1	-	-	.	-[12.7 µM]	.	-
Cc1ccc(OCCNCc2ccccc2)c(C)c1	1µM	?	?	14µM	-	?
